Most compounds without a hit are left out; they make up all but 1.2% or so of the library.
PI5P4Ka inh: PI5P4K alpha (human) kinase inhibition; P48426; PI5P4Kalpha enzyme, ADP-Glo luminescence, 60 min; stronger effect = lower value; max response, %; hit rate 1.2% among 330,000; active = max response of -50% or lower; inconclusive = between -30% and -50%; inactive = -30% or higher; note: value at the top dose of about 77 µM
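Compounds were pin-transferred onto PI5P4Kalpha and substrate in HEPES pH 7.4 buffer with EGTA, CHAPS and 5% DMSO. ATP (5 microM final) started the reaction, which ran 60 minutes at room temperature before ADP-Glo detection.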
PGK inhibitor: blocks T. brucei phosphoglycerate kinase. Potency, µM (doses to about 57.5 µM), most hits filed as inhibitors. PGK/GAPDH coupled, Kinase-Glo luminescence, 60 min. AID 602233. hit rate 0.043% among 380,000; note: nearly all actives have a fitted effect of over 60% in size
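Recombinant glycosomal PGK reaction used 1,3-bisphosphoglycerate generated in-well by GAPDH (100nM final) in 100mM TEA pH 7.6, 5mM MgCl2, 0.01% Tween-20. After 60 minutes at room temperature, ATP was read by Kinase-Glo Plus luminescence end-point.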
RGS12 GoLoco inh: blocks human Gai1 binding to RGS12 GoLoco peptide, red readout. AID 880. Potency, µM (series often up to 61.6 µM), usual class: inhibitors. P63096. hit rate 0.44% among 230,000. Gai1:RGS12 GoLoco peptide FP, rhodamine, 10 min; active = well fitted inhibition curve with a large enough effect, not every such curve was filed as active; inactive = no such curve, though single readings can be large or run the other way; note: nearly all actives have a fitted effect of over 30% in size
Target sequence (P63096 whole entry, looked up): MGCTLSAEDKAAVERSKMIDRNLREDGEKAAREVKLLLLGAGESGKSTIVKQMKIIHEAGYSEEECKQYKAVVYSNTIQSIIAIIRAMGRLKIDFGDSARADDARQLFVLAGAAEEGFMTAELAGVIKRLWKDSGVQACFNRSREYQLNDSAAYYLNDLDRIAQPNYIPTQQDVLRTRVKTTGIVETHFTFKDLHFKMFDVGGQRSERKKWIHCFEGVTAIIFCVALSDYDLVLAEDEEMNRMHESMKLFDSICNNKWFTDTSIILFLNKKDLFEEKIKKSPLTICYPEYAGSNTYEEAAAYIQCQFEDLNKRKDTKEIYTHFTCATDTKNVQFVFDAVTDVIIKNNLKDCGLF
KAT2A inh: blocks human GCN5L2 histone acetyltransferase; AID 504327; hit rate 0.21% among 390,000; Q92830; Potency, µM (series often up to 58.9 µM), hits mostly inhibitors; GCN5L2 HAT assay, ThioGlo1 CoA-SH fluorescence
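Titration-based screen in which CoA formation is detected via maleimide probe ThioGlo1 (50uM) turning fluorescent on thiol reaction; substrates H3(1-25) 75uM and acetyl-CoA 70uM, GCN5L2 20nM, 20 min incubation at room temperature.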
Pin1 inh: blocks the human prolyl isomerase Pin1 | Q13526 | Pin1 FP peptide displacement, HiFluor488, 10 min | Potency, µM (titrated, usually from 115 µM), hits mostly inhibitors | hit rate 0.009% among 390,000; active = well fitted inhibition curve with a large enough effect in the polarisation, with a control signal flat, not every such curve was filed as active; inconclusive = small, poorly fitted or top-dose-only effect, or effect the other way, or a change in a side signal; inactive = no such curve, though single readings can be large or run the other way; the % refers to the polarisation
Target sequence (Q13526 whole entry, looked up): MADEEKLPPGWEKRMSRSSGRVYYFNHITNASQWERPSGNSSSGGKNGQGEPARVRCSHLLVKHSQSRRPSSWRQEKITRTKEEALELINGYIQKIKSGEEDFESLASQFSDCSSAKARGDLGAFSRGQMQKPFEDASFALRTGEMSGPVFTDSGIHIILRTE
PI4K2A block: inhibitors of human PI4K2A. hit rate 0.13% among 420,000. activity change, negative = inhibition, % at 76.9 µM. purified PI4K2A, ADP-Glo luminescence, 1 h; stronger effect = lower value; in the data active = activity change below about -50%; inconclusive = mostly about -30% to -49%
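ADP-Glo luminescence measured ADP generated by PI4K2A enzyme (4 ug/mL before mixing) with 1.2 mM PI substrate (pre-mix) and 300 microM ATP (pre-mix). Tris pH7.5 buffer with MgCl2, Triton X-100; 1 h reaction at ambient temperature.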
A number is an active result; n = inactive; u = inconclusive; x = not tested or not shown. Unless noted, calls come from the whole dose curve; as a rule, active = well fitted curve in the direction sought with a large enough effect; inconclusive = small, poorly fitted or top-dose-only effect, or another doubt; inactive = no such curve, though single readings can be large; an effect the other way counts as inactive or inconclusive.

SMILES	PI5P4Ka inh	PGK inhibitor	RGS12 GoLoco inh	KAT2A inh	Pin1 inh	PI4K2A block
O=C1CSC(=S)N1/N=C/C=C/c1ccccc1	-63.0	n	n	n	n	n
Cc1ccc(C(=O)CSc2ncnc3sc4c(c23)CCCC4)cc1	x	x	n	n	n	n
O=C(/C=C/c1ccc(O)c(O)c1)OC(Cc1ccc(O)c(O)c1)C(=O)O (stereo unspecified)	n	u	n	u	n	n
COc1cc(O)oc1C=Nc1ccc(Cl)cc1	n	n	n	n	n	n
O=C1CCC(C(=O)N2CCCCCCC2)CN1Cc1cccc(C(F)(F)F)c1 (stereo unspecified)	n	n	x	n	n	n
Cc1ccc(C)c(NC(=O)CS(=O)(=O)c2c[nH]c3ccccc23)c1	n	n	n	n	n	n
O=C(Cn1cc(COc2ccccc2[N+](=O)[O-])nn1)c1ccc(O)cc1	n	n	x	x	n	n
N#Cc1ccsc1NC(=O)CCS(=O)(=O)c1ccccc1	n	n	x	n	n	n
O=C1C(=O)N(Cc2ccco2)C(c2cccs2)/C1=C(\O)c1cccc([N+](=O)[O-])c1 (stereo unspecified)	-79	n	n	n	n	n
O=C(NC(=S)NCc1ccccc1)c1cccc(Cl)c1	n	n	x	n	n	n
NCC1O[C@@H](OC2C(N)C[C@H](N)[C@@H](O[C@H]3OC(CO)C(O)C(N)C3O)C2O)C(N)C(O)C1O (stereo partly specified)	x	x	n	n	x	x
CC(=O)c1c(C)[nH]c(C(=O)OCC(=O)Nc2ncc(Cl)c(C)c2Cl)c1C	-54	n	n	n	n	n
CC1(C)C(/C=C/C=C/C=C/C=C2\N(CCCCS(=O)(=O)O)c3ccc4ccccc4c3C2(C)C)=[N+](CCCCS(=O)(=O)[O-])c2ccc3ccccc3c21	-90	u	x	10µM	u	-65
O=C1OCCN1C(=O)[C@H]1[C@H](c2ccc(F)cc2)C(c2cccc(Cl)c2)=NN1c1ccc(Br)cc1	n	n	n	u	n	n
O=C1NC(=O)C([N+](=O)[O-])=C(O)C1=O	-65.0	n	x	x	x	n
COc1ccc(-c2oc3ccccc3c(=O)c2O)cc1OC	x	x	n	32µM	x	x
CCOC(=O)c1cc(-c2ccc(F)cc2)n(CC(=O)NC2CCCCCC2)c1C	x	n	x	n	n	n
CN(C)S(=O)(=O)c1cccc(NC(=S)N/N=C/c2ccc(O)c(O)c2O)c1	-97	n	n	n	x	n
CC[C@@]1(O)C(=O)OCc2c1cc1n(c2=O)Cc2c-1nc1ccccc1c2/C=N/OC(C)(C)C	x	x	x	x	x	n
CCCCNC(=O)c1onc(CSc2ccc(F)cc2)c1C(=O)O	u	n	n	n	n	n
NS(=O)(=O)c1ccc(N=Nc2ccc(O)c3ncccc23)cc1	-79	n	x	n	u	u
O=C(COc1ccc(Br)cc1Cl)c1ccc[nH]1	n	n	n	n	n	n
Cc1ccc(/C=c2\sc3nc(-c4ccco4)nn3c2=O)o1	-69.3	u	n	n	u	n
O=C(Nc1nnc([C@@H]2O[C@H](CO)[C@@H](O)[C@H]2O)s1)Nc1cccc2c1CCCC2	n	x	x	x	x	n
COC(=O)C1=C(C)N(CCCC(=O)O)C(=O)NC1c1ccc(Br)cc1 (stereo unspecified)	-99.1	n	x	n	n	n
SMILES	PI5P4Ka inh	PGK inhibitor	RGS12 GoLoco inh	KAT2A inh	Pin1 inh	PI4K2A block
COc1cc(/C=c2\s/c(=C\C(=O)C(C)(C)C)[nH]c2=O)cc(OC)c1OC	n	n	n	n	u	n
CCOC(=O)c1c(N2C(=O)Nc3cc(Cl)c(Cl)cc3N2O)sc2c1CCCCC2	u	n	n	u	54µM	n
O=Nc1ccc(NOC(=O)c2ccccc2Br)cc1	n	n	n	n	n	u
CCOP(=O)(OCC)/C(=N/OC(=O)c1ccc(OC)cc1)C(N)=O	n	n	4.5µM	n	n	n
O=C(/C=C/c1cccs1)NC(=S)Nc1ccc(C(=O)O)cc1	-72	n	n	n	n	n
Cc1ccc(OC(C)C(=O)Nc2ccc3c(c2)n(C)c(=O)n3C)c(C)c1 (stereo unspecified)	n	n	x	n	n	n
Cc1ccc(C(c2nnnn2C2CCCCC2)N2CCN3CCCC3C2)cc1 (stereo unspecified)	x	n	n	0.89µM	n	n

Bioassay records deposited in PubChem by National Center for Advancing Translational Sciences (NCATS).
